Experimental findings from PubChem BioAssay (Tox21) are described below.

Molecules are shown by their SMILES. Values without a mark were called inactive. Records with an inconclusive call do not appear. Activity calls are given as the source filed them. Unless noted, calls follow the shape of the dose curve; as a rule, active = well fitted curve in the direction sought with a large enough effect in the repeat runs; inconclusive = weak or mixed curves; inactive = no such curve, though single readings can be large; an effect the other way counts as inactive or inconclusive.

The nature of experiment [1]: qHTS assay for small molecules that induce genotoxicity in human embryonic kidney cells expressing luciferase-tagged ATAD5 (AID 651632). Also: nearly all actives have a fitted effect of over 15% in size. The method, boiled down: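 Genotoxicity read-out via ATAD5-luciferase: HEK293T cells, 16 hr compound incubation at 37C, Amplite detection.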
(qHTS replaces the single test concentration by a dilution series.)

Experiment [2] in a line: qHTS assay for small molecules that induce genotoxicity in human embryonic kidney cells expressing luciferase-tagged ATAD5 - cell viability (AID 651634; calls by dose curve; also: nearly all actives have a fitted effect of over 25% in size; also: potency is read from the fitted curve at half-maximal effect). In a few lines: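 Live-cell protease activity (CellTiter-Fluor, fluorescence) indicates viability. HEK293T cells with luciferase-tagged ATAD5; 15.5 hr compound treatment at 37C.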
Experiment [3] in a line: qHTS assay for small molecule disruptors of the mitochondrial membrane potential - cell viability (AID 720634; calls by dose curve;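 also: human HepG2 liver cancer cells; series mostly up to about 83 µM; nearly all actives have a fitted effect of over 20% in size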). In a few lines: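 Human hepatoma HepG2 cells were treated for 1 hr with test chemicals, then given m-MPI dye and CellTiter-Glo. Cell viability reflects luminescence proportional to cellular ATP.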
Experiment [4] in a line: qHTS assay to test for compound auto fluorescence at 590 nm (red) in HepG2 cells (AID 720674). In a few lines:
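We screened compounds on adherent HepG2 cells, incubating them for an hour at 37 C in 5% CO2 before reading emission at 590 nm under 540 nm excitation; values reflect equivalence to Rose Bengal sodium fluorescence.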

Experiment [5] in a line: qHTS assay to test for compound auto fluorescence at 460 nm (blue) in HEK293 cells (AID 720678). In a few lines: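 Cells were seeded and left to adhere for 4-5 hr at 37C. Compounds were then pin-transferred. After an overnight incubation at 37C under 5% CO2, intrinsic fluorescence at 405/460 nm was measured and referenced to triamterene.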
Experiment [6] is described as follows: qHTS assay to test for compound auto fluorescence at 590 nm (red) in HEK293 cells (AID 720679). The method, boiled down: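 Each well held 2,000 HEK293 cells in medium containing 10% dialyzed FBS. Following 4-5 hr attachment at 37C, 23 nL test compound or DMSO was added; plates sat overnight, and red fluorescence (540/590nm) was recorded.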
A short description of experiment [7]: qHTS assay to test for compound auto fluorescence at 535 nm (green) in HEK293 cells (AID 720680).
The nature of experiment [8]: qHTS assay to test for compound auto fluorescence at 460 nm (blue) in HEK293 cell free culture (AID 720681). The method, boiled down:
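Blue fluorescence (Ex 405/Em 460 nm, triamterene-equivalent) was read immediately after pin transfer of compound or DMSO into medium (DMEM, 10% FBS) without cells.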

Experiment [9] can be described thus: qHTS assay to test for compound auto fluorescence at 535 nm (green) in HEK293 cell free culture (AID 720682). The method, boiled down:
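Using fluorescein as calibrant, autofluorescence was quantified at 485/535 nm in cell-free DMEM containing 10% FBS after pintool addition of compound or vehicle.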

Experiment [10] in a line: qHTS assay to test for compound auto fluorescence at 590 nm (red) in HEK293 cell free culture (AID 720683). In a few lines: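 Red-channel autofluorescence of compounds in culture medium (DMEM, 10% FBS), no cells, measured at 540/590 nm. Rose Bengal sodium is the reference fluorophore for equivalence.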
A short description of experiment [11]: qHTS assay to test for compound auto fluorescence at 590 nm (red) in HepG2 cell free culture (AID 720684). The method, boiled down: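 Plate contents were MEM with 10% FBS plus test compound or DMSO, no cells. Fluorescence was recorded with 540 nm excitation and 590 nm emission.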
Experiment [12] is described as follows: qHTS assay to test for compound auto fluorescence at 460 nm (blue) in HepG2 cell free culture (AID 720685). In a few lines:
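Compound (23 nL) or DMSO pinned into cell-free MEM with 10% FBS; blue fluorescence read at 405/460 nm excitation/emission, expressed as auto-fluorescence equivalency to triamterene.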

Experiment [13] can be described thus: qHTS assay to test for compound auto fluorescence at 535 nm (green) in HepG2 cell free culture (AID 720686).
Experiment [14] can be described thus: qHTS assay to test for compound auto fluorescence at 460 nm (blue) in HepG2 cells (AID 720687). The method, boiled down:
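Blue-channel autofluorescence (Ex/Em 405/460 nm, triamterene-equivalent) was measured after 1 hr compound exposure at 37 C, 5% CO2. Cells were HepG2, plated overnight at 37 C in MEM plus 10% FBS.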

The target of experiment [15] is Glucocorticoid receptor (Homo sapiens) (UniProt P04150). Description: qHTS assay to identify small molecule agonists of the glucocorticoid receptor (GR) signaling pathway (AID 720691; active = well fitted activation curve with a large enough effect in the signal ratio in the repeat runs, not every such curve was filed as active; the % refers to the signal ratio). The method, boiled down: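 Beta-lactamase reporter activity, read as fluorescence intensity, was measured in GR-bla HeLa cells exposed to compounds for 18 h at 37 C and then loaded with LiveBLAzer B/G FRET substrate for 2 h at room temperature.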

Experiment [16] has the same target. Description: qHTS assay to identify small molecule antagonists of the glucocorticoid receptor (GR) signaling pathway (AID 720692; active = well fitted inhibition curve with a large enough effect in the signal ratio in the repeat runs, not every such curve was filed as active; the % refers to the signal ratio; also: potency is read from the fitted curve at half-maximal effect). In a few lines: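 Fluorescence from cleaved LiveBLAzer B/G FRET substrate reports GRE-driven beta-lactamase in HeLa cells; compounds are tested against 5 nM dexamethasone (final) over 18 h at 37 C, substrate incubation 2 h at room temperature.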

A short description of experiment [17]: qHTS assay for small molecule disruptors of the mitochondrial membrane potential (AID 720635). Also: potency is read from the fitted curve at half-maximal effect. In a few lines:
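Mitochondrial membrane potential tracked with Mito-MPS dye, red aggregates (ex 540/em 590 nm) against green monomers (ex 490/em 535 nm). Compound treatment 1 hr at 37C, dye 30 min in HepG2.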

A short description of experiment [18]: qHTS assay for small molecule agonists of the p53 signaling pathway - cell viability (AID 651633; calls by dose curve; also: nearly all actives have a fitted effect of over 30% in size; also: potency is read from the fitted curve at half-maximal effect;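 as to activity change, negative = cytotoxicity: p53RE-bla HCT reporter cells with a stable beta-lactamase p53 reporter; series mostly up to about 83 µM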). The method, boiled down:
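Viability counter-read: CellTiter-Glo luminescence (30 min, room temperature) in the same p53RE-bla plates. These plates had been exposed to compounds for 16 h at 37 C.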

The nature of experiment [19]: qHTS assay to test for compound auto fluorescence at 535 nm (green) in HepG2 cells (AID 720675).
% is scaled to controls: 0 for no effect and ±100 for the full control effect.

Glucocorticoid receptor (Homo sapiens), sequence (P04150 whole entry, looked up): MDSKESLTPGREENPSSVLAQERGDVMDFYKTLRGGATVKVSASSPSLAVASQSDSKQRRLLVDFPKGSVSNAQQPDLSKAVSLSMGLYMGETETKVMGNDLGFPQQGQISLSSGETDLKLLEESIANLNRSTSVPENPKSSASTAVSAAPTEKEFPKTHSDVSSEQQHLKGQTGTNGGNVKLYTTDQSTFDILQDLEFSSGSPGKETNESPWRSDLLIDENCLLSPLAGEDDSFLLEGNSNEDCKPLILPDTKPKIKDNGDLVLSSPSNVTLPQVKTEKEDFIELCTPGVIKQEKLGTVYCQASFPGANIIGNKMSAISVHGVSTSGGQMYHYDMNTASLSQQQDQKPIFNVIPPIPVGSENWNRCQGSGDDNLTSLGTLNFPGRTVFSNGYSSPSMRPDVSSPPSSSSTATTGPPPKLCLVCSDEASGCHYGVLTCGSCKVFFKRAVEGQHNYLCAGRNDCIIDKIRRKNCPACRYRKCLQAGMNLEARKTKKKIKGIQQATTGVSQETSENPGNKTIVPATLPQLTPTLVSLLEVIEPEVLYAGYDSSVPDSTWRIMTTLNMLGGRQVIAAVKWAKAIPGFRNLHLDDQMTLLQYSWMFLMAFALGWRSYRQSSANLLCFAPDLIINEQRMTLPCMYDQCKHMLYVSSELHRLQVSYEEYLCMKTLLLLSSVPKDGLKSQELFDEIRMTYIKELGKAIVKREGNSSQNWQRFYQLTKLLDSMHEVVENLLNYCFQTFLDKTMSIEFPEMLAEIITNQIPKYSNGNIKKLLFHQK

As to `O=C(CCS)OCC(COC(=O)CCS)(COC(=O)CCS)COC(=O)CCS`, the Potency result in experiment [1], in [2], in [5], in experiment [8], in [12] and in [14] was “inactive” in each case. Further, the Potency entry in experiment [15] and in experiment [16] was “inactive” throughout. The result in [3], in [4], in [6], in experiment [7], in experiment [9] and in experiment [10] was inactive. Moreover, the outcome in experiment [11] and in [13] was inactive.

Consider `COC(=O)C1=C(C)NC(C)=C(C(=O)OC(C)(C)CN(C)CCC(c2ccccc2)c2ccccc2)C1c1cccc([N+](=O)[O-])c1` (stereo not given), for which the Potency result in experiment [1], in [5], in experiment [8], in experiment [12], in experiment [14] and in experiment [15] was “inactive” each time. The Potency in experiment [17] was 5.96 µM (active); in experiment [16] it was 6.74 µM (active). Further, the outcome in [4], in experiment [6], in [7], in experiment [9], in [10] and in [11] was inactive. Besides, in experiment [13], the call was inactive.

`CC/C=C\C/C=C\C/C=C\CCCCCCCC(=O)OCC`: the Potency entry in [1], in [5], in experiment [8], in experiment [12], in experiment [14] and in [15] was “inactive” each time. Further, the Potency in [18] is 62.5 µM (active); in [16] it was 50.1 µM (active). The compound was classed as inactive in experiment [3], in experiment [4], in experiment [6], in experiment [7], in [9] and in experiment [10]. In addition, the compound was classed as inactive in [11] and in [13].

Regarding `CCN(Cc1cccc(S(=O)(=O)O)c1)c1ccc(C(=C2C=CC(=[N+](CC)Cc3cccc(S(=O)(=O)O)c3)C=C2)c2ccc(O)cc2S(=O)(=O)[O-])cc1`, the Potency result in experiment [1], in experiment [5], in experiment [8], in experiment [12], in experiment [14] and in experiment [15] was “inactive” in each case. The Potency result in experiment [16] is “inactive”. In [2], the Potency is 33.1 µM (active). Moreover, the result in experiment [4], in experiment [19], in experiment [6], in [7], in experiment [9] and in experiment [10] was inactive. In addition, the result in experiment [11] and in [13] was inactive.

As for `C=CCOC(=O)COCCC(C)C`, the Potency result in experiment [1], in experiment [2], in [5], in [8], in experiment [12] and in [14] was “inactive” each time. Moreover, the Potency entry in experiment [15] is “inactive”. Also, the compound was classed as inactive in experiment [3], in [4], in experiment [6], in experiment [7], in experiment [9] and in [10]. Further, in experiment [13], the outcome was inactive.

For the compound `Nc1ccc(F)cc1`, the compound was called inactive in experiment [3], in [4], in experiment [19], in experiment [6], in experiment [7] and in experiment [9]. For the same compound, the call in experiment [10], in experiment [11] and in [13] was inactive. Also, the Potency entry in experiment [5], in experiment [8], in [12], in experiment [14], in experiment [15] and in experiment [16] was “inactive” each time.

As to `Cc1ccccc1S(N)(=O)=O`, the Potency result in [18], in experiment [2], in [5], in experiment [8], in [12] and in experiment [14] was “inactive” each time. In addition, the Potency entry in experiment [15] and in experiment [16] was “inactive” each time. The outcome in experiment [3], in [4], in experiment [19], in [6], in experiment [7] and in [9] was inactive. In addition, the compound was classed as inactive in experiment [10], in experiment [11] and in [13].

Regarding `O=C1OC(=O)c2c(Br)c(Br)c(Br)c(Br)c21`, the Potency entry in experiment [18], in [2], in experiment [17], in [5], in experiment [8] and in [12] was “inactive” in each case. Moreover, the Potency entry in experiment [14], in experiment [15] and in [16] was “inactive” each time. The call in experiment [3], in experiment [4], in experiment [19], in experiment [6], in experiment [7] and in experiment [9] was inactive. The call in [10], in [11] and in experiment [13] was inactive.

`CCC(Cl)CC(Cl)C(Cl)C(Cl)C(Cl)C(C)Cl` (stereo not given): the activation in experiment [1] is 8.79% [at 17.9 µM]; in experiment [15], -0.909% [at 15 µM]. Besides, in [2], the activity, negative = cytotoxicity was 13% [at 17.9 µM]. In [3], the activity change, negative = cytotoxicity is -14.9% [at 17.9 µM]. Also, in experiment [4], the fluorescence, relative to Rose Bengal is 0.266% [at 13.4 µM]. The fluorescence, % of triamterene in experiment [5] was 0.1% [at 13.4 µM]. Further, the fluorescence, % of fluorescent control was -0.173% [at 13.4 µM] in experiment [6], -0.0269% [at 13.4 µM] in experiment [10], 0.066% [at 13.4 µM] in [12] and 0.0691% [at 13.4 µM] in experiment [14]. In [7], the fluorescence, % of fluorescein is 0.0197% [at 13.4 µM]. Further, in [9], the activity change was -0.0067% [at 13.4 µM]. Also, the fluorescence, % of fluorescein control in [13] is -0.002% [at 13.4 µM]. In addition, in [16], the Potency entry is “inactive”.

Turning to `CC(CCc1ccc(O)cc1)NCCc1ccc(O)c(O)c1` (stereo not given), the Potency result in experiment [1], in [18], in experiment [5], in experiment [12], in experiment [14] and in experiment [15] was “inactive” in each case. For the same compound, the Potency entry in experiment [16] is “inactive”. Besides, the outcome in [3], in experiment [4], in experiment [6], in experiment [7], in experiment [9] and in experiment [10] was inactive. The call in experiment [11] and in [13] was inactive.

With `O=C(/C=C/c1ccc([N+](=O)[O-])cc1)c1ccccc1`, the Potency in experiment [18] is 68.7 µM (active); in [17] it was 30.7 µM (active). The call in [3], in experiment [4], in [6], in experiment [7], in experiment [9] and in [10] was inactive. Besides, the result in [11] and in experiment [13] was inactive. The Potency result in [5], in experiment [12], in experiment [14] and in experiment [15] was “inactive” in each case.
